# M1 antagonist – antagonists of rat M1 muscarinic receptor; CHO-M1 cells, Fluo-4 calcium, ACh EC80 antagonist mode; hits give low values; 3.4% of 64,000 active; Muscarinic acetylcholine receptor M1 (Rattus norvegicus), P08482; B-score at 10 µM;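 active = calcium fluorescence response, raw or row-and-column corrected B-score, differing from the plate sample mean either way at a set confidence level, mostly lower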
# DAT uptake mod – changed hDAT dopamine uptake under cocaine IC80, either direction, primary screen, cocaine antagonist project, cell-based, LLC-PK1 hDAT, [14C]-dopamine uptake, MLSMR | Sodium-dependent dopamine transporter (Homo sapiens), Q01959 | LLC-PK1 hDAT cells, [14C]-dopamine uptake with cocaine IC80; actives deviate in either direction | B-score at 10 µM | 1.3% of 110,000 active | AID 449768, 2010;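 active = Z score or B-score, a plate-position-corrected score, falls beyond the plate's 99.7% confidence bounds, in either direction; inactive = both scores lie inside the 99.7% bounds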;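 note: scored against the spread of the other compound wells on the same plate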
# FXIa inh mix – FXIa protease inhibitors in compound pools, primary screen, biochemical, 10-compound mixtures; Coagulation factor XI (Homo sapiens), P03951; purified FXIa, fluorogenic substrate, pooled mixtures; AID 680, 2007; 0.19% of 62,000 active; inhibition, % at 5 µM;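 note: each value is inhibition by a whole ten-compound pool holding the compound; 0% = enzyme with no mixture and 100% = wells lacking enzyme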
# D1 allo mod – D1 CRE-luciferase signal change, two-sided – cell-based, HEK293 D1, dopamine EC30, D1 allosteric modulator project, primary screen | D(1A) dopamine receptor (Homo sapiens), P21728 | 5.9% of 58,000 active | B-score at 10 µM | dopamine EC30 potentiation; actives deviate in either direction | AID 641, 2007;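 active = luminescence count or its row- and column-corrected plate score outside the 99.7% band of the plate's sample wells, on either side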
# M1 ag – M1 muscarinic receptor agonists, primary screen, CHO-M1 cells, Fluo-4 calcium, agonist mode; B-score at 10 µM; Fluo-4 calcium fluorescence; hits give high values; AID 626, 2007; 3% of 64,000 active;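 active = fluorescence rise, raw or as B-score row- and column-corrected plate score, outside the 99.7% band of its plate's samples, either direction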
# FXIIa inh mix – human factor XIIa inhibitors, primary screen, biochemical, pooled compound mixtures, fluorogenic substrate | Coagulation factor XII (Homo sapiens), P00748 | purified FXIIa | inhibition, % at 5 µM | 0.2% of 62,000 active;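 note: 0% = enzyme without compound and 100% = no enzyme blank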
# Target sequence (P00748 20-372 limits assumed): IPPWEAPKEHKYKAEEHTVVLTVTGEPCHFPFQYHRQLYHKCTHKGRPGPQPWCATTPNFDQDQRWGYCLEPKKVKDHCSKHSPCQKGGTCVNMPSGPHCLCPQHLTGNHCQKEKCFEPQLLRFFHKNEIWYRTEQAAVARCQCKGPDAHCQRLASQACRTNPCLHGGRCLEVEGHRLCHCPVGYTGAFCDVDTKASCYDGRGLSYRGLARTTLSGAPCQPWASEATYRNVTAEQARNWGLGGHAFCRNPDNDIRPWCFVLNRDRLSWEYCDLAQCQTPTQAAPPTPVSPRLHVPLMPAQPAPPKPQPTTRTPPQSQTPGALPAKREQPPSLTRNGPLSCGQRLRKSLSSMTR
# Target sequence (P00748 373-615 limits assumed): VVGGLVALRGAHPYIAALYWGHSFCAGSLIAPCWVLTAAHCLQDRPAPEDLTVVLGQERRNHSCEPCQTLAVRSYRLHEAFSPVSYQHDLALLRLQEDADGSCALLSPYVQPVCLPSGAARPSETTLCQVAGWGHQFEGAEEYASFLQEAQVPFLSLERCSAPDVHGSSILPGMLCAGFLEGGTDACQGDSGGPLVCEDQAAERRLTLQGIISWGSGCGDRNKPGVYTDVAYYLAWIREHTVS
# M1 antag confirm – rat M1 muscarinic receptor antagonists, confirmation, CHO cells, Fluo-4 calcium, duplicate; ACh EC80 antagonism; hits give low values; shares compounds with M1 antagonist; calcium response (max-min fluorescence) at 10 µM; 43% of 1,700 active; AID 677, 2007;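 active = calcium response below the same-plate mean of wells given acetylcholine alone at its 80%-effect dose, minus 3 SD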;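 note: raw fluorescence intensity difference in arbitrary instrument units and not normalized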
# mGluR4 antag – human mGluR4 response to M1 antagonist hits, M1 allosteric modulator project, cell-based, antagonist mode, secondary assay 1. shares compounds with M1 antagonist. CHO-mGluR4 calcium flux, Fluo-4 fluorescence, glutamate EC80; hits give low values. fluorescence response (max-min) at 10 µM. 0.9% of 1,700 active. AID 678, 2007;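 active = fluorescence response below the plate's average for near-maximal glutamate wells, less 3 SD of those wells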;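 note: raw unnormalized fluorescence span taken in the window right after glutamate addition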
# * = called active by the depositor; x = no result shown. Hits are enriched below; roughly 7.4% of the tested compounds scored in any of these assays. Cut-off read from the data, not from the text of the source, unless noted: active = inhibition above about 20% (passing the limit was not always enough); inactive = the rest.
SMILES,M1 antagonist,DAT uptake mod,FXIa inh mix,D1 allo mod,M1 ag,FXIIa inh mix,M1 antag confirm,mGluR4 antag
C=CCn1c(=N)c(C(=O)OCC)cc2c(=O)n3cccc(C)c3nc21,0.07,0.84,x,x,-0.3,x,x,x
Cc1nc(NC2=NCN(CCCN3CCOCC3)CN2)nc2c(C)cccc12,-7.4*,x,-4,-1.4,-1.6,6,48*,198
COc1ccc(-c2csc(NC(=O)CCn3cnc4ccccc4c3=O)n2)cc1OC,x,0.24,x,x,x,x,x,x
CC(C)(C)c1ccccc1N=Cc1ccc2ccccc2n1,x,0.034,x,x,x,x,x,x
O=C(Nc1cccc(NC(=O)c2ccc(-c3ccc(Br)cc3)o2)c1)c1ccccc1,x,-1.2,x,x,x,x,x,x
CCc1cc2c3c(c(=O)oc2cc1OC)CCCC3,-1.8*,0.96,9,0.1,0.036,4,487,202
CCOCC(=O)NCc1ccc2c(c1)OCO2,0.92,0.4,8,0.29,1.7,7,x,x
CN(C)S(=O)(=O)c1cccc(CSc2cccc[n+]2[O-])c1,-2.2*,-1.2,-36,-0.63,0.77,-8,666,184
CCCCNc1nc(=S)[nH]c2cc(OC)c(OC)cc12,x,2,x,x,x,x,x,x
Cc1noc(C)c1CSc1nc2ccccc2[nH]1,-1.4*,-0.052,x,0.0059,0.68,x,435*,268
CC(=O)N1CCc2cc(Br)cc(S(=O)(=O)NCCCN3CCC(C)CC3)c21,-3.7*,-0.033,3,0.3,0.28,6,638,238
Cc1c(C(=O)OCCN2CCCCC2)oc2ccccc12,-10*,0.13,-7,-0.05,0.61,6,13*,226
OCCN=C(c1ccccc1)C12CN3CN(CN(C3)C1)C2,-2.4*,-0.68,x,x,-0.87,x,466,215
O=C(Nn1cnnc1)C1Cc2ccccc2CN1S(=O)(=O)c1ccc(F)cc1 (configuration not stated),-0.22,-0.42,11,-0.11,0.87,-2,x,x
CCOC(=O)C1CCN(CC(O)COc2ccc(C(C)(C)CC)cc2)CC1 (configuration not stated),-4.7*,-0.96,-5,x,-0.42,3,399,205
CCC1(C)Cc2c(sc3c2c(=O)n(C)c2nnc(SCCc4ccccc4)n32)CO1 (configuration not stated),-3.1*,1,-3,0.21,-1,4,489*,244
CS(=O)(=O)N1CCC(C(=O)O)CC1,x,-0.17,x,x,x,x,x,x
O=c1c2c3c(sc2nc2n1CCC2)CCC3,-0.026,0.7,2,0.93,0.26,-3,x,x
COc1cccc(CN2CCCN(S(=O)(=O)c3ccc(Br)cc3)CC2)c1,-10*,0.87,-3,0.55,1.6,12,301*,260
Cc1ccc2c(c1)NC(=O)C(CC(=O)NCCCN1CCN(c3cc(Cl)ccc3C)CC1)O2 (configuration not stated),-2.1*,0.00088,-32,-2.6*,-0.8,-16,332*,254
CCCc1ccc(-c2c(C)sc(N)c2C#N)cc1,x,-0.3,x,x,x,x,x,x
CC(C)(C)c1[nH]nc2c1C(c1cccnc1)C(C#N)=C(N)O2 (configuration not stated),-4.1*,-0.28,10,-0.32,-0.24,-1,569,163*
CCCCCn1c(CNC(=O)c2cccs2)nc2ccccc21,0.19,-0.21,x,x,0.045,x,x,x
Cc1ccc2nc(N3CCN(C(=O)c4cccs4)CC3)c(C#N)cc2c1,-2.3*,-0.033,-24,0.8,1.5,3,619,210
CCOC(=O)c1ccc2[nH]c(C)c(C)c2c1,x,0.5,x,x,x,x,x,x

# Screening results (PubChem)
